Ba/F3 V617F tox = loss of viability in JAK2V617F-driven Ba/F3 cells; Ba/F3 EpoR-JAK2V617F viability, ATP luminescence; inhibition, % at 5.6 µM; 1.1% of 220,000 active;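 active means inhibition above the campaign mean plus 3 SD over all tested compounds, cut at about 24% in these data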;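 further: cytokine-independent growth of Ba/F3 cells driven by EpoR plus mutant JAK2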
KLF5 inh = kruppel-like factor 5 inhibition; DLD-1 KLF5 promoter-luciferase reporter, luminescence; inhibition, % at 5 µM; 0.23% of 290,000 active; AID 1700;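 active means inhibition above a per-plate limit of that plate's mean compound inhibition plus 3 SD, cut at about 60% in these data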;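 further: higher means less KLF5 promoter-driven luciferase light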
APP transl inh = APP translation inhibition. SH-SY5Y APP 5'UTR-luciferase reporter, luminescence. inhibition, % at 2 µM. 0.82% of 190,000 active;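 active means inhibition above a set limit, derived from the sample mean plus 3 SD, cut at about 45% in these data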
IEC-6 tox = kills IEC-6 intestinal cells in KLF5 counter-screen; IEC-6 cytotoxicity, luminescence viability; inhibition, % at 5 µM; 0.78% of 290,000 active; in the data active means inhibition above about 22%
BaF3 tox = parental Ba/F3 viability inhibition as JAK2V617F counter-screen. 1.1% of 220,000 active. CellTiter-Glo ATP luminescence. inhibition, % at 5.6 µM;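 active means inhibition above a per-campaign cutoff, the mean inhibition of all tested compounds plus 3 SD, cut at about 27% in these data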
Large screens that a line does not name were inactive. A selection: hits, their analogues and other compounds. The true share with any hit is near 1.9%.

Cc1cc(=O)n(-c2ccc(O)cc2)[nH]1	Ba/F3 V617F tox 51, BaF3 tox 60
CN(C)S(=O)(=O)c1ccc(Cl)c(C(=O)NC2CCCCCCC2)c1	none (no result: Ba/F3 V617F tox, APP transl inh, BaF3 tox)
Cn1c(CNC(=O)c2ccco2)nnc1SCCOc1ccccc1	none (no result: Ba/F3 V617F tox, APP transl inh, BaF3 tox)
O=C(C1CCCO1)N1CCN(C(=S)Nc2ccc(F)c(Cl)c2)CC1 (stereo unspecified)	Ba/F3 V617F tox 28, BaF3 tox 27
FC(F)Sc1ccc(-n2c(-c3ccc(Cl)cc3)c[n+]3c2CCC3)cc1	Ba/F3 V617F tox 24, BaF3 tox 44
CCc1ccc(OCCCOc2ccc(C=O)cc2)cc1	BaF3 tox 102
COc1ccc(/C=C2/C(=O)OCc3cc(OC)c(OC)cc32)cc1	Ba/F3 V617F tox 57, APP transl inh 82, IEC-6 tox 26, BaF3 tox 28
COc1ccc2nc(N=Nc3c(O)ccc4ccccc34)sc2c1	APP transl inh 69.3
CC1(C(=O)N2CCN(Cc3ccccc3Cl)CC2)CC1(Cl)Cl (stereo unspecified)	none (no result: Ba/F3 V617F tox, APP transl inh, BaF3 tox)
O=[N+]([O-])c1cccc(-c2nnc(C3CC3)o2)c1	BaF3 tox 35 (no result: APP transl inh)
COc1ccc2c(c1)sc1nc(=O)ccn12	none (no result: Ba/F3 V617F tox, APP transl inh, BaF3 tox)
CCN1CCN(Cc2ccc(C(=O)Nc3ccc(C)c(NCc4cnc(NC(=O)OC)cn4)c3)cc2C(F)(F)F)CC1	none (no result: Ba/F3 V617F tox, APP transl inh, BaF3 tox)
CCOc1ccc2nc(NC3=NCN(CC4CCCO4)CN3)nc(C)c2c1 (stereo unspecified)	none
O=C(COc1ccc(F)cc1)N1CCCc2ccccc21	none (no result: Ba/F3 V617F tox, APP transl inh, BaF3 tox)
COC(=O)NNC(=O)COc1ccc(Br)c(C)c1	none
COc1ccc(C2C3=C(CCCC3=O)Nc3nc(-c4cc(OC)c(OC)c(OC)c4)nn32)cc1OC (stereo unspecified)	BaF3 tox 93
CCCCCCOC(=O)C[N+](C)(C)CCOC1CC2CCC1(C)C2(C)C (stereo unspecified)	Ba/F3 V617F tox 89, BaF3 tox 80
COc1ccc(Cn2cnc3c(N)c(C)c(C)cc32)cc1	none
CC(C)c1ccc(CN2CCN(C(=O)CCl)CC2)cc1	Ba/F3 V617F tox 46
Cc1csc(NC(=O)c2ccc(S(=O)(=O)N3CCN(C)CC3)cc2)n1	none (no result: Ba/F3 V617F tox, APP transl inh, BaF3 tox)
CC[n+]1ccc(C)c2cc(SC(F)(F)F)ccc21	BaF3 tox 35.0
Nc1c(N=Nc2ccccc2F)c(=O)[nH]n1-c1ccccc1	none
COc1ccc(C(=O)N=C2SC3CS(=O)(=O)CC3N2Cc2ccc(F)cc2)cc1 (stereo unspecified)	none (no result: Ba/F3 V617F tox, APP transl inh, BaF3 tox)
O=C(OCC(=O)N1CCc2ccccc2C1)c1cccs1	none
CC/C(=N\NC(=O)c1ccc2c(c1)OCO2)C12CC3CC(CC(C3)C1)C2	none
CC(=O)N(C)c1ccc(OCC(O)Cn2c(C)nc3ccccc32)cc1 (stereo unspecified)	Ba/F3 V617F tox 29.4, BaF3 tox 42.3
Fc1ccc(/C=C2\CCCC3=C2Nc2ncnn2C3c2ccc(F)cc2)cc1 (stereo unspecified)	APP transl inh 56.4
Cc1cccc(C)c1-n1c(C)cc(/C=N\Nc2ccc([N+](=O)[O-])cn2)c1C	none
Cc1ccc(-c2nnc(SCC(C)C)n2C)cc1	Ba/F3 V617F tox 30, BaF3 tox 33
CC(C)c1ccc(NC(=O)CN2C(=O)COc3ccc(S(=O)(=O)N4CCOCC4)cc32)cc1	none (no result: Ba/F3 V617F tox, APP transl inh, BaF3 tox)
O=C(Nc1ccon1)c1sc2cc(Cl)ccc2c1Cl	none (no result: Ba/F3 V617F tox, APP transl inh, BaF3 tox)
COc1ccc(N2CCN(C(=O)c3ccc(COc4ccc([N+](=O)[O-])cc4)o3)CC2)cc1	none (no result: Ba/F3 V617F tox, APP transl inh, BaF3 tox)
N/C(=N\NC(=O)c1sccc1OCc1ccc(Cl)cc1Cl)c1ccccn1	APP transl inh 62
Nc1nonc1C(=O)NCCNCc1cc(Br)ccc1OCc1ccccc1F	Ba/F3 V617F tox 24, BaF3 tox 51
c1ccc(Cc2noc(CN3CCN(CCOc4ccccc4)CC3)n2)cc1	none
CN(C)CC(C)(C)CNC(=O)CC1C(=O)NCCN1Cc1ccc(-c2ccccc2)cc1 (stereo unspecified)	none
O=C(CSc1nnc(COc2ccc(Cl)cc2)o1)N1CCCC1	none (no result: Ba/F3 V617F tox, APP transl inh, BaF3 tox)
NC(=O)c1ccccc1OC1CCC1	none (no result: APP transl inh)
CS(=O)(=O)N1CCN(c2c(Cl)cccc2[N+](=O)[O-])CC1	BaF3 tox 51
CCCCn1c(NC(C)=O)c(C#N)c2nc3ccccc3nc21	APP transl inh 51.7
CCN(CC)CCNC(=O)c1ccc(Cl)c(S(=O)(=O)Nc2ccccc2OC)c1	none
O=C(O)COCC(=O)N1CCc2c([nH]c3ccccc23)C1C(F)(F)F (stereo unspecified)	none (no result: Ba/F3 V617F tox, APP transl inh, BaF3 tox)
CCOc1cc(/C=N/n2nnnc2N)ccc1OCc1c(C)no[n+]1[O-]	BaF3 tox 97
COCCOC(=O)c1c(C)n(C)c2ccc(OC(=O)c3ccccc3F)cc12	none (no result: Ba/F3 V617F tox, APP transl inh, BaF3 tox)
COc1cc(/C=C2/NC(=O)N(Cc3ccccc3F)C2=O)ccc1O	Ba/F3 V617F tox 85, BaF3 tox 65
COC(=O)c1cccc(N(CC(=O)NC2CCCC2)C(=O)CNC(=O)c2cccs2)c1	none (no result: Ba/F3 V617F tox, APP transl inh, BaF3 tox)
O=C(CSc1nnc(COc2ccc(Cl)cc2)o1)N1c2ccccc2CCc2ccccc21	Ba/F3 V617F tox 25, BaF3 tox 46
CC(C)c1ccc(-n2c(-c3ccccc3)c[n+]3c2CCc2ccccc2-3)cc1	Ba/F3 V617F tox 99.2, IEC-6 tox 41.0, BaF3 tox 92.4
COc1ccc(C(Nc2cc(C)ccn2)c2ccc3ccc(C)nc3c2O)cc1 (stereo unspecified)	none (no result: APP transl inh)
C=CCn1cccc(/C=C/C(=O)c2ccc(C(C)(C)C)cc2)c1=S	BaF3 tox 46
CC1C(=O)NN=C1C(=O)N/N=C/c1ccco1 (stereo unspecified)	APP transl inh 72.0
O=C(Nc1ccncc1)c1ccc(-c2ccccc2)cc1	BaF3 tox 32
CC(C)(C)SCCNS(=O)(=O)c1ccc2ccccc2c1	none
COc1ccccc1NC(=S)N1CCn2cccc2C1c1cccnc1 (stereo unspecified)	none
Cc1n(CC(=O)c2ccc(F)cc2)c2ccccc2[n+]1C	BaF3 tox 28
Cc1ccc(C(=O)NC(=S)/C=C2\N(C)c3ccccc3C2(C)C)cc1	BaF3 tox 36
COc1cc(/C=C/[N+](=O)[O-])ccc1OC(=O)/C=C/c1ccc(F)cc1	none (no result: Ba/F3 V617F tox, APP transl inh, BaF3 tox)
Cn1c(/C=C/c2ccc([N+](=O)[O-])o2)nc2ccccc2c1=O	Ba/F3 V617F tox 87, BaF3 tox 67
CCCCCC(=O)NC(=S)Nc1ccccc1C(=O)OC	APP transl inh 71.5

Screens (PubChem)
